For 35 compounds, Potency results are on record in PubChem BioAssay (NCATS).

SMILES strings stand for the structures. Inconclusive results are not listed. Where a call stands in place of a potency, no number is given. Active and inactive are the calls of the source. Calls follow the shape of the dose curve; as a rule, active = well fitted inhibition curve with a large enough effect in the repeat runs; inconclusive = weak or mixed curves; inactive = no such curve, though single readings can be large or run the other way.
Potency is read from the fitted curve at half-maximal effect.

The target of the experiment is Cytochrome P450 2C9 (Homo sapiens) (UniProt P11712). Description: Cytochrome P450 family 2 subfamily C member 9 (CYP2C9) small molecule antagonists: luciferase biochemical (cell-free) qHTS assay (AID 1645842). Also: nearly all actives have a fitted effect of over 55% in size. As to conditions: P450-Glo CYP2C9 enzyme assay, luciferin luminescence; series mostly up to 57.4 µM. In short, it runs like this: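 P450-Glo CYP2C9 system: proluciferin substrate with enzyme in mix containing 0.4% BSA, 10 min at room temperature, then NADPH regeneration solution added and incubated 1 h at 37C. Detection reagent stopped reaction; luminescence read after 20 min as RLU.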
Cytochrome P450 2C9 (Homo sapiens), sequence (P11712 whole entry, looked up): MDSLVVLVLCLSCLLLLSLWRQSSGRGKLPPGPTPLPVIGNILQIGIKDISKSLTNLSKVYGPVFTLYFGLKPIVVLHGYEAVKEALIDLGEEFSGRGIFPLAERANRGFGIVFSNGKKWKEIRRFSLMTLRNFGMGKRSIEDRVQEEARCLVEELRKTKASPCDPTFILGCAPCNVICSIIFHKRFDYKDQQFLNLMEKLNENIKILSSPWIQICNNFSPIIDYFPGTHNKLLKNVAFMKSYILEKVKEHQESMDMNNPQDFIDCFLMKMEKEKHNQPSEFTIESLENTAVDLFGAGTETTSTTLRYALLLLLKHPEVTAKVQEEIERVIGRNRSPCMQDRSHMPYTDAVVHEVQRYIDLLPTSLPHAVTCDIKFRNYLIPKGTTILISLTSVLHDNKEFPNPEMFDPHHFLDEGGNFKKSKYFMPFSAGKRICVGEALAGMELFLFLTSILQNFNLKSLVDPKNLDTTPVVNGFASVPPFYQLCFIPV
In general terms: Quantitative high-throughput screening tests each substance at several concentrations.
As for `C[N+]1(C)[C@@H]2CC[C@H]1CC(OC(=O)C(CO)c1ccccc1)C2` (stereo not given in full), the Potency result was “inactive”.
As to `COc1cc(C[C@@H](C)N)c(OC)cc1C`, the Potency entry was “inactive”.
For `OC(O)C(Cl)(Cl)Cl`, the Potency entry was “inactive”.
Under `C1CN2CCC1CC2` stands “inactive”; under `O=C(CCCCl)c1ccc(F)cc1`, “inactive”; under `c1ccc2nc(N3CCNCC3)ccc2c1`, “inactive”.
As for `CCOC(=O)NC(O)C(Cl)(Cl)Cl` (stereo not given), the Potency result is “inactive”.
Take `CC(C)C(Br)C(=O)NC(N)=O` (stereo not given): the Potency entry was “inactive”.
Turning to `COc1ccc(OC)c(CC(C)N)c1` (stereo not given), the Potency result is “inactive”.
In the case of `COc1cc(N)c(Cl)cc1C(=O)NC1CN2CCC1CC2` (stereo not given) it was “inactive”; in that of `N#Cc1nn(-c2c(Cl)cc(C(F)(F)F)cc2Cl)c(N)c1S(=O)C(F)(F)F` (stereo not given), 3.89 µM (active).
Under `CCN(CC)CCOC(=O)C(C)(c1ccccc1)c1ccccc1` stands 3.89 µM (active); under `CCOC(=O)c1cncn1C(C)c1ccccc1` (stereo not given), 11 µM (active).
For `C#C[C@]1(O)CC[C@H]2[C@@H]3CCC4=CC(=O)CCC4=C3C=C[C@@]21CC`, the Potency result is “inactive”.
Turning to `CCOC(=O)NC(C)(C)Cc1ccc(Cl)cc1`, the Potency is 15.5 µM (active).
With `COCC(=O)N(c1c(C)cccc1C)C(C)C(=O)OC` (stereo not given), the Potency entry is “inactive”.
With `ClC1=C(Cl)C2(Cl)C(CBr)CC1(Cl)C2(Cl)Cl` (stereo not given), the Potency result was “inactive”.
In the case of `CC(Cc1ccc2c(c1)OCO2)NO` (stereo not given) it was 38.6 µM (active).
Take `Oc1c(Br)cc(Br)cc1Br`: the Potency result was “inactive”.
Consider `NCc1cccnc1`, for which the Potency result is “inactive”.
Regarding `CCOC(=O)C(c1c(O)c2ccccc2oc1=O)c1c(O)c2ccccc2oc1=O`, the Potency was 3.09 µM (active).
In the case of `CCCOC(=O)Cc1ccc(OCC(=O)N(CC)CC)c(OC)c1`, the Potency result was “inactive”.
In the case of `CCOC(=O)c1ncn2c1CN(C)C(=O)c1c(I)cccc1-2`, the Potency entry is “inactive”.
As for `CN(C)C(=O)Oc1cc(OC(=O)N(C)C)cc(C(O)CNC(C)(C)C)c1` (stereo not given), the Potency entry was “inactive”.
Regarding `CN1C[C@@H](NS(=O)(=O)N(C)C)C[C@@H]2c3cccc4c3c(cn4C)C[C@H]21`, the Potency result is “inactive”.
Turning to `Cc1nnc2n1-c1sc(CCC(=O)N3CCOCC3)cc1C(c1ccccc1Cl)=NC2`, the Potency entry was “inactive”.
In the case of `CN1C(=O)CN=C(c2ccccc2)c2cc([N+](=O)[O-])ccc21` it was “inactive”; in that of `CCS(=O)(=O)C(C)(C)S(=O)(=O)CC`, “inactive”; in that of `COc1cc(CC#N)cc(OC)c1OC`, “inactive”.
As to `C[N+](C)(C)CCOC(=O)C(O)(c1ccccc1)c1ccccc1`, the Potency result was “inactive”.
As for `C[C@]12CC[C@H]3[C@@H](CCC4=CC(=O)CC[C@@H]43)[C@@H]1CC[C@@H]2O`, the Potency result was “inactive”.
As to `CCNc1nc(Cl)nc(NCC)n1`, the Potency entry is “inactive”.
Regarding `O=c1[nH]c2cc(Cl)ccc2n1C1CCNCC1`, the Potency entry is “inactive”.
On to `C[C@]12CC[C@H]3[C@@H](CC=C4C[C@@H](O)CC[C@@]43C)[C@@H]1CC[C@@H]2O`, for which the Potency result is “inactive”.
Take `CCN1CCCC1CNC(=O)C(O)(c1ccccc1)c1ccccc1` (stereo not given): the Potency result is “inactive”.
